These results are taken from PubChem BioAssay AID588719 (Southern Research Specialized Biocontainment Screening …, 2011).

Among all 1,500 compounds or so, about 920 (61%) were called active. So high a share suggests a set chosen from earlier hits. Some of the results follow. Entries with a potency or affinity are not part of this list. Values without a mark were called inactive. The rule behind the calls is not given here.

The experiment can be described thus: Vero 76 cell cytotoxicity, dose response, cytotoxicity control for VEEV inhibitor project (AID 588719). To be noted: Vero 76 cells viability, cytotoxicity counter-screen; series mostly up to 25 µM; viability: at the top concentration. Background: A counterscreen serves to expose hits that act by an unwanted route or on another target.
As usually defined, the viability is a read-out of living cells in per cent, often relative to untreated cells. For the compound `OCC1(CCOc2ccccc2)CCN(Cc2nc3ccc(F)cc3[nH]2)CC1`, the “viability” value is 82.4%.
As for `COc1ccc(S(=O)(=O)N2CCC(C(=O)N[C@@H](C)C(=O)NCc3ccc(F)cc3)CC2)cc1`, the figure is 88.8%; as for `COc1ccc(C(=O)/C=C/C(=O)N(CC(=O)NC2CCCCC2)Cc2ccccc2OC)c(O)c1`, 93.6%; as for `CCCN1C(=O)c2ccccc2NC1c1ccc(OC)cc1O` (centres undefined), 79.5%.
As for `CCN1CCN(Cc2nc3ccc([N+](=O)[O-])cc3c(=O)n2-c2ccccc2F)CC1`, the figure is 79.8%.
The same measure for `Cc1onc(C(=O)Nc2cccc(C(F)(F)F)c2)c1[N+](=O)[O-]`: 76.4%; for `CC1(NS(=O)(=O)c2ccc(Cl)s2)CCS(=O)(=O)C1` (centres undefined): 92.2%; for `C/C(=N/OCO/N=C(\C)c1ccccc1)c1ccccc1`: 85.1%.
With `O=S(=O)(Nc1nc2ccccc2nc1NCc1ccco1)c1ccc(F)cc1`, the “viability” value was 96%.
As for `O=S(=O)(c1ccc(Cl)cc1)N1CCN(C(=S)Nc2ccccc2F)CC1`, the “viability” value was 87.5%.
The same measure for `CCC1CCCCN1S(=O)(=O)c1ccc(NC(=O)c2nc(S(C)(=O)=O)ncc2Cl)cc1` (centres undefined): 95.8%; for `CC(C)(C)OC(=O)[C@H](Cc1ccccc1)NC(=O)c1nc[nH]c1C(=O)N1CCN(C(=O)OC(C)(C)C)CC1`: 73.2%; for `C[C@@H](NC(=O)c1nc[nH]c1C(=O)N1CCN(C(=O)OC(C)(C)C)CC1)c1ccccc1`: 92.1%.
Consider `CCn1c2ccccc2c2cc(NC(=O)c3ccc(=O)oc3)ccc21`, for which the “viability” value is 88.2%.
Consider `CN(C)CCOCCOc1ccc(Cl)cc1C(C)(C)C`, for which the “viability” value was 77%.
As for `O=c1cc(-c2ccccc2)nc(/C=C/c2ccccc2)[nH]1`, the figure is 92.5%.
As for `Cc1nonc1OC(C)CNCCNc1ccc([N+](=O)[O-])cc1` (centres undefined), the figure is 93.8%.
As for `COc1ccc(-n2c(CN3CCC(C(N)=O)CC3)nc3ccc([N+](=O)[O-])cc3c2=O)c(OC)c1`, the figure is 96.6%.
With `CCn1cc(C(=O)O)c(=O)c2cc(F)c(N3CCN(C(=S)NC(=O)c4ccc(F)cc4)CC3)cc21`, the “viability” value is 96.5%.
Turning to `S=c1[nH]nc(-c2ccccn2)n1/N=C/c1ccc(-c2ccccc2Br)o1`, the “viability” value was 89.9%.
As for `O=C(O)c1cccnc1Nc1ccc(Cl)cc1`, the figure is 77.5%; as for `O=C(Nc1ccc(Cl)cc1C(=O)c1ccccn1)c1ccccc1`, 85.4%.
The same measure for `Cc1cc(C(=O)Cn2nnc3ccccc3c2=O)c(C)n1-c1ccccc1F`: 74.2%.
As for `Cc1ccc(C)c(-n2cc(CNC(C)Cn3cncn3)c(-c3ccccc3)n2)c1` (centres undefined), the figure is 89.9%.
As to `O=C(N/N=C(\CC(=O)c1cccs1)C(F)(F)F)c1ccncc1`, the “viability” value was 75%.
As for `CCOC(=O)c1oc2ccc(S(=O)(=O)n3nc(-c4ccc(C)cc4)cc3N)cc2c1C`, the figure is 75.5%; as for `CC(=O)Nc1ccc(S(=O)(=O)Nc2nc(C)nc3sc4c(c23)CCC4)cc1`, 88.4%.
For `COc1ccccc1/C=C/C(=O)c1ccc(NC(C)=O)cc1`, the “viability” value is 84.5%.
With `CCOC(=O)c1c(CSC(=N)N)n(-c2ccccc2)c2cc(Br)c(OC(C)=O)cc12`, the “viability” value was 81.1%.
The same measure for `CC(C)=CCN1CCN(Cc2cccc3nccnc23)CC1CCO` (centres undefined): 96.6%.
As for `Cc1ccc(/C([O-])=C(/C(=S)Nc2ccc(SC(F)F)cc2)[n+]2ccccc2)cc1[N+](=O)[O-]`, the figure is 80.7%; as for `Cc1ccc(/C=N/NC(=O)C[n+]2ccccc2)s1`, 96%.
`Cc1ccc(NC(=O)NCc2ccc3[nH]c(C)cc3c2)cc1`: the “viability” value is 85.9%.
As for `COc1cc(/C=C/C(=O)c2c(O)ccc3c(C)cc(=O)oc23)ccc1O`, the figure is 76.5%; as for `Cc1ccc(/C=C/c2onc(C)c2S(=O)(=O)N2CCC(C(=O)N3CCN(C)CC3)CC2)cc1`, 72.2%; as for `O=C(NC(Cc1c[nH]c2ccccc12)C(=O)Nc1ccc(F)cc1)c1cccs1` (centres undefined), 70.5%.
As for `S=c1[nH]nc(-c2ccccc2)n1/N=C/c1ccc(-c2ccccc2Cl)o1`, the “viability” value is 73.6%.
As for `Cc1ccc(NC(=O)c2ncn(CCCNCC3CCCCC3)n2)cc1C`, the figure is 76.9%.
For the compound `CCOc1ccccc1NC(=O)c1cc(S(=O)(=O)NCc2ccco2)ccc1F`, the “viability” value is 80%.
As for `CN1CCc2cccc3c2[C@H]1Cc1ccc(O)c(O)c1-3`, the figure is 93.6%; as for `COc1ccc2cc(-c3cc(C(=O)O)c4ccccc4n3)ccc2c1`, 79.3%.
As for `CCOc1ccc(NC(=O)c2c(NC(=O)CN3CCN(C)CC3)sc3c2CCC3)cc1`, the figure is 71.5%; as for `CCOc1ccc(NC(=O)Cn2sc3nc(C)cc(C)c3c2=O)cc1`, 82.7%; as for `CC(C)CC1c2[nH]c3ccccc3c2CCN1CCCn1cccn1` (centres undefined), 81.5%.
The same measure for `Nc1ncnn1Cc1ccccc1`: 95.4%; for `CCOC(=O)C1=NN(C(=O)c2ccc(OC)cc2)C(O)(c2ccc(Cl)cc2)C1` (centres undefined): 91.5%; for `CCC(=NN=C(CC)c1ccccc1O)c1ccccc1O`: 95%.
For `C#CCOc1ccc(C2C3=C(CC(C)(C)CC3=O)N(CC(=O)O)C3=C2C(=O)CC(C)(C)C3)cc1OC`, the “viability” value is 91.7%.
As for `O=c1c2cccnc2[nH]c(=S)n1CCCN1CCN(c2ccccc2F)CC1`, the figure is 70.8%; as for `O=C(NCc1ccccc1)C(=O)Nc1nc(-c2ccccc2)cs1`, 80.5%.
As for `Cc1cccc(-n2c(O)c(C=Nc3ccccc3-c3n[nH]c(=S)[nH]c3=O)c3ccccc3c2=O)n1`, the figure is 102%; as for `O=C(CNC(=O)C1COc2ccccc2O1)N/N=C\c1ccc(Cl)cc1` (centres undefined), 89.8%; as for `Nc1ccc(C(=O)OCCCc2nc3cc4ccccc4cc3[nH]2)cc1`, 96.1%.
The same measure for `CN(C)CCNc1nc2sc3c(c2c(=O)n1-c1ccccc1)CCCCC3`: 72.7%; for `Cc1ccc(-c2cc(-c3ccco3)c3c(N)c(C(=O)NN)oc3n2)cc1`: 80.4%; for `Cc1cccc(-c2ccc(NC(=O)C3CCN(CC4CC4)CC3)cc2)c1`: 89.7%.
`CCn1ncc(CN2CCC(C(=O)Nc3cccc(-c4cccc(F)c4)c3)CC2)c1C`: the “viability” value is 80.2%.
The same measure for `Cc1cccn2c(=O)c3cc(C#N)c(=NC(=O)c4cccs4)n(CC(C)C)c3nc12`: 85.9%.
With `COCCNC(=S)NCc1ccc2[nH]c3c(c2c1)CCCC3`, the “viability” value is 89.9%.
The same measure for `Cc1cc2nc3c(=O)[nH]c(=S)[nH]c3nc2cc1NC(=O)C(F)(F)F`: 83%.
The same measure for `Cc1cccnc1CN1CCN(Cc2nc(C(c3ccccc3)c3ccccc3)no2)CC1`: 91.9%; for `CN1CCc2nc(SCc3cccc(Br)c3)c(C#N)cc2C1`: 87.3%; for `COc1ccc2sc(N(CCCN(C)C)C(=O)c3ccc(S(=O)(=O)N(C)C4CCCCC4)cc3)nc2c1`: 79.1%.
As for `COc1ccc2sc(N(CCCN(C)C)C(=O)c3ccc(S(=O)(=O)N(C)Cc4ccccc4)cc3)nc2c1`, the figure is 87.9%; as for `O=C(NNC(=O)c1cc2cc(OC(F)(F)F)ccc2[nH]1)c1ccc(Cl)cc1`, 87.9%; as for `NNC(=O)c1n[nH]c(=O)c2ccccc12`, 94.6%.
Consider `Cc1cccc(CS(=O)(=O)c2ncc(Cl)c(C(=O)NCc3ccccc3)n2)c1`, for which the “viability” value is 90.3%.
As for `Cc1ccc2nc(-c3ccc(NC(=S)NCC(C)(C)CN(C)C)cc3)sc2c1`, the figure is 89.8%; as for `CCOc1ccc(N2C(=O)CC(Sc3nc4ccc(OCC)cc4s3)C2=O)cc1` (centres undefined), 100%.
The same measure for `CCOc1ccc(Cn2c(=O)sc3ccccc32)cc1`: 83.2%; for `Cc1nc(-c2ccccn2)sc1C(=O)Nc1ccc(Cl)c(Cl)c1`: 75.4%; for `CC12CCC(C(=NO)C1=O)C2(C)C` (centres undefined): 109%.
With `O=[N+]([O-])c1ccc(CNC2CCCc3ccccc32)cc1` (centres undefined), the “viability” value is 88%.
As for `COCCCNCCCCOc1ccc(OCc2ccccc2)cc1`, the figure is 75.8%.
As for `CN(C)c1ccc(P(=O)(OCc2ccccc2)C(O)c2ccccc2)cc1` (centres undefined), the figure is 83%; as for `CC(Oc1ccc(F)cc1)C(=O)Nc1ccc2ccccc2c1` (centres undefined), 93.3%; as for `CC(Oc1ccccc1F)C(=O)Nc1ccc2ccccc2c1` (centres undefined), 87.3%.
`Cc1cc(C(=O)OC(C)C(=O)Nc2nc(-c3ccccc3)cs2)c(C)o1` (centres undefined): the “viability” value was 88.3%.
As for `CCOc1ccccc1Nc1nnc(SC(C)C(=O)Nc2nc(-c3ccccc3)cs2)s1` (centres undefined), the figure is 79.9%; as for `Cc1cccc(-n2nc([N+](=O)[O-])c(=NC3CCN(Cc4ccccc4)CC3)n2O)c1`, 85.3%; as for `Cc1ccc(C)c(NC(=S)NCCN(C2CCCCC2)C2CCCC2)c1`, 87.6%.
As for `COC(=O)Cn1c(=O)c(C(=O)CCl)c(N)n(Cc2ccccc2)c1=O`, the figure is 82.1%; as for `Cc1ccc(C(=O)C[n+]2ccccc2C)cc1[N+](=O)[O-]`, 80.7%.
As for `CCOc1ccc(-n2c(=O)c3sccc3n(Cc3cccc([N+](=O)[O-])c3)c2=O)cc1`, the figure is 87.9%; as for `Cc1nn(C(C)C(=O)Nc2ccccc2Cl)c(=O)c2nn(-c3ccccc3)c(C)c12` (centres undefined), 83.4%; as for `Cc1ccc(S(=O)(=O)N2C[C@@H](C)[C@]3(C2)[C@H](O)[C@H](OC(=O)Nc2cccs2)C[C@H]2C(=O)N(c4ccccc4)C(=O)[C@H]23)cc1`, 71.4%.
For the compound `COc1ccc(/C=C2\CCCC3C2=NN(C(=O)CSc2n[nH]c(N)n2)C3c2ccc(OC)cc2)cc1` (centres undefined), the “viability” value is 84.7%.
Regarding `Cc1ccc2[nH]c(CN3CCC(CO)(CC4CCCCO4)CC3)c(C)c2c1` (centres undefined), the “viability” value is 72.8%.
As for `COc1cc(C(=O)O/N=C2/C=CC(=O)C(C)=C2C)cc(OC)c1OC`, the figure is 87.6%; as for `CC[C@@H](O)C[C@H]1CCC[C@@]2(C[C@@H]3OC(=O)/C=C/[C@@](C)(O)[C@@H](O)[C@H](C)[C@@H](O)[C@H](OC4CCC(N(C)C)C(C)O4)[C@@H](O)[C@](C)(O)CCCCC/C=C/[C@@H]4CC(C)(C)O[C@@]4(O)C[C@H](O2)[C@H]3C)O1` (some centres undefined), 6.04%; as for `O=C(Cc1cccc2ccccc12)Nc1ccc(Br)cc1C(=O)O`, 82.4%.
`COc1ccccc1NC(=O)c1cc2ccccc2o/c1=N\O`: the “viability” value was 77.5%.
As for `COc1ccc(/C=C/C(=O)NC(=S)N2CCN(c3ccccc3OC)CC2)cc1`, the figure is 93.5%; as for `CCOC(=O)N1CCN(C(=O)CNC2CCCCCCC2)CC1`, 93.7%; as for `C=CCN=c1scc(-c2ccccc2)n1/N=C/c1ccccn1`, 62.1%.
As for `N#C/C(=C/c1ccc(-c2ccc([N+](=O)[O-])cc2)o1)c1nnc(N2CCOCC2)n1-c1ccccc1`, the figure is 92%.
With `O=C(O)c1ccccc1NC(=O)c1ccccc1Nc1ccccc1`, the “viability” value was 84.6%.
As for `Cc1cccc2c(=O)n(C(=O)c3ccccc3)c(N)nc12`, the figure is 75%.
As for `Cc1ccc2c(c1)c1c3n2CCN(CC(O)CNC(C)C)C3CCC1` (centres undefined), the figure is 81.5%.
